# Reference: PubChem BioAssay AID1159580 (chemical genetic matrix, 2015)
# Hit rate of the full screen: of about 5,500 compounds, about 2,000 (36%) were called active. Another 18% or so got no clear call; they are omitted. The list shows a part of the results. Values without a mark were called inactive. No stated cut-off is given here; in the data, active means normalized growth mostly below about 0.91 (no sharp cut-off); inconclusive means no clear call, values can overlap the other calls; inactive means mostly above about 0.92.
# Assay: chemical genetic growth profiling, strain panel (AID 1159580);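 further: tested at 20 µM; growth read once vehicle control cultures reached saturation at 30 °C; 1 = growth at the plate median or of vehicle wells; lower values mean less growth of the strain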
# Conditions: S. cerevisiae deletion strains, growth OD
# [1] = locus YAR019C, strain CDC15, hits give low values
# [2] = locus YBL105C, strain PKC1, hits give low values
# [3] = locus YBR135W, strain CKS1, hits give low values
# [4] = locus YBR136W, strain MEC1, hits give low values
# [5] = locus YBR160W, strain CDC28, hits give low values
# [6] = locus YDL017W, strain CDC7, hits give low values
# [7] = locus YDL028C, strain MPS1, hits give low values
# [8] = locus YDL101C, strain DUN1, hits give low values
# [9] = locus YDL108W, strain KIN28, hits give low values
# [10] = locus YDL132W, strain cdc53, hits give low values
# [11] = locus YDL214C, strain PRR2, hits give low values
# [12] = locus YDR052C, strain DBF4, hits give low values
# [13] = locus YDR054C, strain cdc34, hits give low values
# [14] = locus YDR226W, strain ADK1, hits give low values
# [15] = locus YDR477W, strain SNF1, hits give low values
# [16] = locus YER123W, strain YCK3, hits give low values
# [17] = locus YER133W, strain GLC7, hits give low values
# [18] = locus YFL009W, strain cdc4, hits give low values
# [19] = locus YFL029C, strain CAK1, hits give low values
# [20] = locus YFR003C, strain YPI1, hits give low values
# [21] = locus YFR019W, strain FAB1, hits give low values
# [22] = locus YFR028C, strain CDC14, hits give low values
# [23] = locus YGR040W, strain KSS1, hits give low values
# [24] = locus YGR052W, strain FMP48, hits give low values
# [25] = locus YGR092W, strain DBF2, hits give low values
# [26] = locus YHR030C, strain SLT2, hits give low values
# [27] = locus YHR079C, strain IRE1, hits give low values
# [28] = locus YHR082C, strain KSP1, hits give low values
# [29] = locus YHR205W, strain SCH9, hits give low values
# [30] = locus YIL147C, strain SLN1, hits give low values
# [31] = locus YJL095W, strain BCK1, hits give low values
# [32] = locus YJL128C, strain PBS2, hits give low values
# [33] = locus YJL157C, strain FAR1, hits give low values
# [34] = locus YJR016C, strain ILV3, hits give low values
# [35] = locus YJR066W, strain TOR1 (second series), hits give low values
# [36] = locus YJR066W, strain TOR1, hits give low values
# [37] = locus YKL048C, strain ELM1, hits give low values
# [38] = locus YKL067W, strain YNK1, hits give low values
# [39] = locus YKL101W, strain HSL1, hits give low values
# [40] = locus YKL193C, strain SDS22, hits give low values
# [41] = locus YKL203C, strain TOR2, hits give low values
# [42] = locus YLR113W, strain HOG1, hits give low values
# [43] = locus YLR133W, strain CKI1, hits give low values
# [44] = locus YLR403W, strain SFP1, hits give low values
# [45] = locus YML070W, strain DAK1, hits give low values
# [46] = locus YMR001C, strain CDC5, hits give low values
# [47] = locus YMR205C, strain PFK2 (second series), hits give low values
# [48] = locus YMR277W, strain FCP1, hits give low values
# [49] = locus YNL006W, strain LST8, hits give low values
# [50] = locus YNL020C, strain ARK1, hits give low values
# [51] = locus YNL161W, strain CBK1, hits give low values
# [52] = locus YNL183C, strain NPR1, hits give low values
# [53] = locus YNL207W, strain RIO2, hits give low values
# [54] = locus YNL222W, strain SSU72, hits give low values
# [55] = locus YNL307C, strain MCK1 (second series), hits give low values
# [56] = locus YOL078W, strain AVO1, hits give low values
# [57] = locus YOL136C, strain PFK27, hits give low values
# [58] = locus YOR061W, strain CKA2, hits give low values
# [59] = locus YOR119C, strain RIO1, hits give low values
# [60] = locus YOR231W, strain MKK1, hits give low values
# [61] = locus YOR329C, strain SCD5, hits give low values
# [62] = locus YPL031C, strain PHO85, hits give low values
# [63] = locus YPL153C, strain RAD53, hits give low values
# [64] = locus YPL204W, strain HRR25, hits give low values
# [65] = locus YPL209C, strain IPL1, hits give low values
# [66] = locus YPL256C, strain CLN2, hits give low values
# [67] = locus YPR025C, strain CCL1, hits give low values
# [68] = locus YPR106W, strain ISR1, hits give low values
# [69] = locus YPR111W, strain DBF20, hits give low values
# [70] = strain NNK1, hits give low values
# [71] = strain TSCII, hits give low values
smiles,measurement,setting,value
Cc1onc(-c2c(F)cccc2Cl)c1/C(N)=N\OC(=O)c1ccc(C(C)(C)C)cc1,normalized growth,[1],0.989
same,normalized growth,[2],0.998
same,normalized growth,[3],0.985
same,normalized growth,[4],0.986
same,normalized growth,[5],0.989
same,normalized growth,[6],0.993
same,normalized growth,[7],0.985
same,normalized growth,[8],0.98
same,normalized growth,[9],0.978
same,normalized growth,[10],0.989
same,normalized growth,[11],0.971
same,normalized growth,[12],0.994
same,normalized growth,[13],1
same,normalized growth,[14],0.989
same,normalized growth,[15],0.976
same,normalized growth,[16],0.948
same,normalized growth,[17],0.967
same,normalized growth,[18],0.987
same,normalized growth,[19],1
same,normalized growth,[20],0.997
same,normalized growth,[21],0.982
same,normalized growth,[22],0.984
same,normalized growth,[23],0.975
same,normalized growth,[24],1.1
same,normalized growth,[25],1
same,normalized growth,[26],1.17 [resistant] (active)
same,normalized growth,[27],1.08
same,normalized growth,[28],1.11
same,normalized growth,[29],0.986
same,normalized growth,[30],0.981
same,normalized growth,[31],1.11
same,normalized growth,[32],0.957
same,normalized growth,[33],0.963
same,normalized growth,[34],0.982
same,normalized growth,[35],0.932
same,normalized growth,[36],1.12
same,normalized growth,[37],0.983
same,normalized growth,[38],0.994
same,normalized growth,[39],0.972
same,normalized growth,[40],0.991
same,normalized growth,[41],1.05
same,normalized growth,[42],1
same,normalized growth,[43],0.988
same,normalized growth,[44],0.968
same,normalized growth,[45],0.966
same,normalized growth,[46],0.987
same,normalized growth,[47],0.987
same,normalized growth,[48],0.992
same,normalized growth,[49],0.988
same,normalized growth,[50],0.978
same,normalized growth,[51],0.991
same,normalized growth,[52],1.11
same,normalized growth,[53],0.99
same,normalized growth,[54],0.99
same,normalized growth,[55],0.998
same,normalized growth,[56],0.982
same,normalized growth,[57],0.956
same,normalized growth,[58],0.967
same,normalized growth,[59],1.02
same,normalized growth,[60],1.05
same,normalized growth,[61],0.996
same,normalized growth,[62],0.991
same,normalized growth,[63],0.973
same,normalized growth,[64],0.979
same,normalized growth,[65],0.993
same,normalized growth,[66],1.05
same,normalized growth,[67],0.99
same,normalized growth,[68],0.988
same,normalized growth,[69],0.986
same,normalized growth,[70],0.99
same,normalized growth,[71],0.99
COc1c(Br)cc(/C(N)=N\OC(=O)c2c(-c3c(Cl)cccc3Cl)noc2C)cc1Br,normalized growth,"locus YAL013W, strain DEP1, hits give low values",1.03
same,normalized growth,"locus YBR229C, strain ROT2, hits give low values",1.01
same,normalized growth,[8],1
same,normalized growth,"locus YDR150W, strain NUM1, hits give low values",1.02
same,normalized growth,"locus YEL061C, strain CIN8, hits give low values",0.983
same,normalized growth,"locus YGR078C, strain PAC10, hits give low values",1.02
same,normalized growth,[26],1.08
same,normalized growth,"locus YHR087W, strain rtc3, hits give low values",1.02
same,normalized growth,"locus YJR043C, strain POL32, hits give low values",1.01
same,normalized growth,"locus YJR075W, strain HOC1, hits give low values",1.01
same,normalized growth,"locus YKL190W, strain CNB1, hits give low values",1.01
same,normalized growth,"locus YLR039C, strain RIC1, hits give low values",1.09
same,normalized growth,"locus YLR058C, strain SHM2 (second series), hits give low values",1.01
same,normalized growth,"locus YLR085C, strain ARP6, hits give low values",1.13
same,normalized growth,"locus YLR262C, strain YPT6, hits give low values",1.04
same,normalized growth,"locus YML094W, strain GIM5, hits give low values",1.04
same,normalized growth,"locus YMR219W, strain ESC1, hits give low values",1.01
same,normalized growth,"locus YMR263W, strain SAP30, hits give low values",1
same,normalized growth,"locus YMR307W, strain GAS1, hits give low values",1.05
same,normalized growth,"locus YNL153C, strain GIM3, hits give low values",0.998
same,normalized growth,"locus YNL298W, strain CLA4 (second series), hits give low values",1.05
same,normalized growth,"locus YNL322C, strain KRE1, hits give low values",1.01
same,normalized growth,"locus YNR030W, strain Alg12, hits give low values",1.03
same,normalized growth,"locus YPL055C, strain LGE1, hits give low values",1.07
same,normalized growth,"locus YPL241C, strain CIN2, hits give low values",0.98
same,normalized growth,"locus YPR135W, strain CTF4, hits give low values",1.17
Cc1onc(-c2c(Cl)cccc2Cl)c1C(=O)O/N=C(/N)Cc1ccc(C(C)(C)C)cc1,normalized growth,[1],0.991
same,normalized growth,[2],0.986
same,normalized growth,[3],0.988
same,normalized growth,[4],0.995
same,normalized growth,[5],0.983
same,normalized growth,[6],0.988
same,normalized growth,[7],0.993
same,normalized growth,[8],0.986
same,normalized growth,[9],0.989
same,normalized growth,[10],0.983
same,normalized growth,[11],0.982
same,normalized growth,[12],0.987
same,normalized growth,[13],0.989
same,normalized growth,[14],0.993
same,normalized growth,[15],1
same,normalized growth,[16],0.998
same,normalized growth,[17],0.999
same,normalized growth,[18],0.987
same,normalized growth,[19],0.986
same,normalized growth,[20],0.996
same,normalized growth,[21],0.995
same,normalized growth,[22],0.989
same,normalized growth,[23],0.999
same,normalized growth,[24],1.15
same,normalized growth,[25],0.983
same,normalized growth,[26],1.22 [resistant] (active)
same,normalized growth,[27],1.12
same,normalized growth,[28],1.16
same,normalized growth,[29],0.993
same,normalized growth,[30],0.987
same,normalized growth,[31],1.15
same,normalized growth,[32],0.953
same,normalized growth,[33],0.991
same,normalized growth,[34],0.992
same,normalized growth,[35],0.986
same,normalized growth,[36],1.17
same,normalized growth,[37],0.999
same,normalized growth,[38],1
same,normalized growth,[39],0.998
same,normalized growth,[40],0.989
same,normalized growth,[41],1.06
same,normalized growth,[42],1.08
same,normalized growth,[43],0.991
same,normalized growth,[44],0.994
same,normalized growth,[45],0.99
same,normalized growth,[46],0.989
same,normalized growth,[47],1
same,normalized growth,[48],0.994
same,normalized growth,[49],0.994
same,normalized growth,[50],1.01
same,normalized growth,[51],0.995
same,normalized growth,[52],1.14
same,normalized growth,[53],0.992
same,normalized growth,[54],0.987
same,normalized growth,[55],0.995
same,normalized growth,[56],0.985
same,normalized growth,[57],1.02
same,normalized growth,[58],1.01
same,normalized growth,[59],1.05
same,normalized growth,[60],1.08
same,normalized growth,[61],0.997
same,normalized growth,[62],1.02
same,normalized growth,[63],1
same,normalized growth,[64],1.02
same,normalized growth,[65],1
same,normalized growth,[66],1.1
same,normalized growth,[67],0.986
same,normalized growth,[68],0.994
same,normalized growth,[69],0.988
same,normalized growth,[70],0.997
same,normalized growth,[71],0.99
